Screens (PubChem)
A selection: hits, their analogues and other compounds. The true share with any hit is near 14%.
HCMV antiviral: inhibitors of human cytomegalovirus | HFF cells, HCMV-luciferase reporter, 72 h; stronger effect = lower value | activity change, negative = inhibition, % at 57.5 µM | 4.5% of 410,000 active | AID 1259415; in the data active means activity change below about -60%; inconclusive means no clear call, values can overlap the other calls; inactive means above about -39%
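Screen run at 2 compound doses on HFFs infected with reporter HCMV, MOI 1 PFU/cell. Luciferase activity from cell lysates at 72 h post infection gave inhibition relative to buffer-only and Salinomycin wells.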
Pf growth 96h: P. falciparum growth inhibition at 96 hours. P. falciparum luciferase reporter growth, 96 h. 6.9% of 320,000 active. AID 504834. Potency, µM (titrated, usually from 28.7 µM), for the others: at the top dose activity change, negative = inhibition, hits mostly inhibitors; further: potency means the concentration at half of the fitted maximal effect
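Delayed-death screen, second-generation endpoint: infected erythrocytes, 2% hematocrit, 0.05% parasitemia final; 96 hours at 37 C, 5% CO2; luciferase detection reagent; luminescence decrease equals reduced growth.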
Pf growth 48h: inhibits P. falciparum growth in the first generation, 48 h | Potency, µM (highest dose often 28.7 µM), for inactives: at the top dose activity change, negative = inhibition, most hits filed as inhibitors | 5.9% of 310,000 active | P. falciparum luciferase growth in erythrocytes, 48 h | AID 504832; further: potency means the concentration at half of the fitted maximal effect
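Read-out is firefly luciferase luminescence from an integrated reporter in P. falciparum, so falling signal marks reduced parasite growth. Infected erythrocytes were at 2% hematocrit and 0.1% parasitemia (final) in Albumax-supplemented RPMI 1640.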
Sm TGR inh: S. mansoni TGR enzyme inhibition | 3% of 360,000 active | Potency, µM (series often up to 114 µM), for inactives: at the top dose activity change, negative = inhibition, actives largely listed as inhibitors | purified TGR, DTNB reduction, TNB absorbance 405 nm | AID 485364; further: potency means the concentration at half of the fitted maximal effect; nearly all actives have a fitted effect of over 60% in size
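TGR 20 nM + NADPH 100 uM (dispensed conc.), cpd preinc 15 min RT; start with NADPH (500 uM addition) then DTNB (15 mM addition). Kinetic TNB absorbance, 405 nm filter. Four-parameter Hill fit across titration.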
Giardia FBPA inh: inhibitors of Giardia lamblia fructose-1,6-bisphosphate aldolase | purified Giardia FBPA | AID 2451 | 0.71% of 290,000 active | Potency, µM (titrated, usually from 59.6 µM), for the others: at the top dose activity, negative = inhibition, hits mostly inhibitors; further: potency means the concentration at half of the fitted maximal effect; nearly all actives have a fitted effect of over 55% in size
Target sequence (A8B2U2 whole entry, looked up): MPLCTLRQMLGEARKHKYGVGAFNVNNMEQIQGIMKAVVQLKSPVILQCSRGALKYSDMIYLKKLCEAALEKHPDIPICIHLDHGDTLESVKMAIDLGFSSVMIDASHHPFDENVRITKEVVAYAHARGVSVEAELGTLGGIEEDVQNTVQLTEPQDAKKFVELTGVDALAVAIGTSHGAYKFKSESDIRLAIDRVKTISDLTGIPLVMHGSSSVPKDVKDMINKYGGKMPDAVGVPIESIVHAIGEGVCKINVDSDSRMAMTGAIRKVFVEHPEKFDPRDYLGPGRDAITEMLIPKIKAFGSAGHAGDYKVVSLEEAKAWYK
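40 nM FBPA preincubated 10 min at RT with compound (up to 57.5 uM final), then substrate plus GAPDH/TPI/NAD/arsenate coupling and diaphorase/resazurin added. Fluorescence read after 20 min at RT, 525/598 nm.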
* hit, by the source's call; ? = inconclusive; . = not tested or not shown; [ ] = another dose, or the depositor's remark. Unless noted, the call rests on the fitted dose curve; in most records, active means well fitted curve in the direction sought with a large enough effect; inconclusive means small, poorly fitted or top-dose-only effect, or another doubt; inactive means no such curve, though single readings can be large; an effect the other way counts as inactive or inconclusive. On the % scale 0 is the no-effect control and ±100 the full control effect.

SMILES	HCMV antiviral	Pf growth 96h	Pf growth 48h	Sm TGR inh	Giardia FBPA inh
O=C(Nc1cc(C(F)(F)F)ccc1N1CCCC1)C1CC(=O)N(Cc2ccccc2)C1 (centres undefined)	-24	.	.	.	.
CC(=O)C1=C(c2ccccc2)N(C(C)=O)n2c(nnc2C2CCCCC2)S1	-95*	.	.	5%	.
COC(=O)c1ccc(C(NC(=O)OCc2ccccc2)/C(=C/[C@@H](C)C(=O)NCc2ccccc2)c2cccnc2)cc1 (some centres undefined)	.	.	.	.	-1%
O=C(Nc1cccc(-c2csc(Nc3cccc(C(F)(F)F)c3)n2)c1)c1cc([N+](=O)[O-])cc(C(F)(F)F)c1	24	?	?	-1%	0%
O=C(C[n+]1ccccc1)N/N=C/c1ccc(Cl)c(Cl)c1	7	?	8.3µM*	9%	-6%
COc1cc(OC)cc(C(=O)NCCS(=O)(=O)N2CCN(Cc3ccccc3)CC2)c1	-1	?	2%	-1%	.
C#CCOCCOCCOCCNc1nc(N2CCN(C(=O)Cn3cc(CC(C)O)nn3)CC2)nc(N2CCN(C(=O)[C@H]([C@@H](C)O)n3cc(CCCCN)nn3)CC2)n1 (some centres undefined)	-12	.	.	.	.
Cc1ccc(CS(=O)(=O)Cc2ccc(C(=O)NCc3ccccn3)o2)cc1	-1	-40%	?	40µM*	4%
OC(COCc1ccccc1)COCc1ccccc1	-2	.	.	.	.
COc1ccc(OC)c(C(C[N+](=O)[O-])c2c(C)cc3ccccn23)c1 (centres undefined)	48	?	?	-34%	-3%
CCOC(=O)C1CCN(C(=O)c2cc3c(=O)n4ccccc4nc3s2)CC1	47	?	16%	-14%	.
CC1(C)OC(=O)C(=NNc2ccc(Cl)cc2)C(=O)O1	-25	-8%	.	4%	-8%
CN1COc2ccc3ccccc3c2C1	-37	-1%	-37%	4µM*	-10%
CCOC(=O)C1CCCN(C(=O)c2cnn3c(C(F)(F)F)cc(-c4ccccc4)nc23)C1 (centres undefined)	-23	.	9.3µM*	-4%	3%
COC(=O)c1[nH]c2cc(C)ccc2c1NC(=O)CN1CCOCC1	-30	-6%	11%	16%	0%
Cc1ccc(NC(=O)/C=C\C(=O)N(c2ccc(C(C)C)cc2)C(C(=O)NCc2ccco2)c2ccc(F)cc2)cc1 (centres undefined)	-82*	.	.	-26%	.
COc1ccc(C(=O)N/N=C(/C)c2cccc(NC(=O)c3ccccc3F)c2)cc1	15	?	29%	7%	.
O=C(Cc1cccc2ccccc12)Nc1ccc(-c2cc3ccccc3oc2=O)cc1	-39	?	12µM*	-3%	-3%
Cc1cc(C)nc(N/N=C/c2cc(C)n(CC(F)(F)F)c2C)n1	-75*	?	?	-6%	-10%
O=C(/C=C/c1cccs1)N1CCC2(CC1)Oc1ccc(Cl)cc1C(=O)C21CC(c2ccccc2)=NO1 (centres undefined)	-24	?	13µM*	2%	0%
COc1ccc(NC(=O)CC2C(=O)N(Cc3ccccc3)C(=S)N2CCN2CCOCC2)cc1 (centres undefined)	?	?	?	4%	-4%
O=c1c(-c2ccccc2)c1-c1ccccc1	.	5.4µM*	6.7µM*	3.5µM*	4%
COC(=O)c1ccc(OCC(=O)c2ccc(C)c(C)c2)cc1	120	0%	55%	-9%	1%
CC(C)C[C@H](NC(=O)c1nc[nH]c1C(=O)N(C)Cc1ccccc1)C(=O)OC(C)(C)C	0	7.4µM*	?	17%	6%
CCOC(=O)c1c(-c2cccc([N+](=O)[O-])c2)csc1N	?	14%	-6%	1%	-27%
CCOC(=O)C1=C(C)N=C2SC(C)C(=O)N2C1c1ccccc1 (centres undefined)	-40	2%	?	-6%[57.1 µM]	-2%
N#Cc1ccc(C23CC4(C2)[C@H](CN(Cc2ccc(-c5ccccc5)cc2)[C@@H]4c2ccccc2)C3c2ccc(C(F)(F)F)cc2)cc1 (some centres undefined)	-24	?	15µM*	-24%	8%
COc1cc2c(cc1OC)C(c1ccccc1)N(C(=O)c1ccccc1)CC2 (centres undefined)	-60*	-1%	?	6%	5%
COc1cccc(CN2CCNC(=O)C2CC(=O)NCCN2CCOCC2)c1OC (centres undefined)	15	49%	6%	-9%	.
COc1ccc(-n2c(=O)c3sc4ccccc4c3n(Cc3ccccc3C)c2=O)cc1OC	9	.	.	5%	.
